High-throughput results (PubChem)
HP1b chromo inh – HTS for Inhibitors of HP1-beta Chromodomain Interactions with Methylated Histone Tails; Chromobox protein homolog 1 (Homo sapiens), P83916; AlphaScreen HP1-beta / biotin-H3K9me3 peptide binding; 390,000 compounds, 0.56% hits; Potency, µM (doses to about 114 µM), usual class: inhibitors; further: nearly all actives have a fitted effect of over 70% in size
Target sequence (P83916 whole entry, looked up): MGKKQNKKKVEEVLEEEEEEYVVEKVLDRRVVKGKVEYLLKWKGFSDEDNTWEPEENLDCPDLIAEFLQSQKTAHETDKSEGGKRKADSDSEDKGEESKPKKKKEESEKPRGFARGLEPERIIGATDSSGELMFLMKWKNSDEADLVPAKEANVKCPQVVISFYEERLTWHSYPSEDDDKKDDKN
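AlphaScreen: HP1-beta (50 nM) preformed 30 min with biotin-H3(1-18)K9me3 peptide (50 nM) in PBS pH 7.4, 0.01% Tween-20. Compound added for 30 min at RT, then streptavidin donor/nickel chelate acceptor beads (10 ug/mL) for 30 min.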
G9a block – qHTS Assay for Inhibitors of Histone Lysine Methyltransferase G9a. Histone-lysine N-methyltransferase EHMT2 (Homo sapiens), Q96KQ7. G9a H3K9 monomethylation, AlphaScreen, 2 h. Potency, µM (doses to about 102 µM), most hits filed as inhibitors. 350,000 compounds, 8.8% hits; further: nearly all actives have a fitted effect of over 75% in size
Target sequence (Q96KQ7 913-1193 limits assumed): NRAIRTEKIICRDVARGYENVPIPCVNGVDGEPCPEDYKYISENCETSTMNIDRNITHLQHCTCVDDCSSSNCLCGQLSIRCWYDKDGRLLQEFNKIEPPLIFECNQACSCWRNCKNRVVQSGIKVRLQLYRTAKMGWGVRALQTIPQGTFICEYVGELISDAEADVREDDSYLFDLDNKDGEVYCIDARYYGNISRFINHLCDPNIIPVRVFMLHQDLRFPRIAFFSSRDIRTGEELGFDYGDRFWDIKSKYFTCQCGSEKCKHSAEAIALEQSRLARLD
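Readings reflect AlphaScreen signal from monomethyl-H3K9 antibody detection. HMT at 20 nM; substrate b-H3K9 500 nM; cofactor SAM 20 uM; 2 h RT reaction; compounds tested as titrations in qHTS with 15 min preincubation.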
CtBP-E1A blk – qHTS Assay for Inhibitors of the CtBP/E1A Interaction; AlphaScreen GST-E1A/His-CtBP binding, 1536-well; hits give low values; activity change, % (no concentration beside the values); 340,000 compounds, 0.49% hits; in the data active means activity change below about -65%; inconclusive means mostly about -30% to -63%
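Protein mix (5X: 125 nM each GST-E1A, His-CtBP) was incubated with pinned compound 2 h at 37 deg C in dark, in 50 mM Tris pH 8.0 buffer with 300 mM NaCl. Glutathione donor and nickel acceptor beads followed; AlphaScreen signal read after 1 h.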
Six1-Eya2 inh – qHTS Assay for Inhibitors of the Six1/Eya2 Interaction. AlphaScreen GST-Six1/His-Eya2 binding, biochemical; hits give low values. AID 651725, 2012. 360,000 compounds, 0.56% hits. activity change, % (test concentration not listed). Homeobox protein SIX1 (Homo sapiens) + Protein phosphatase EYA2 (Homo sapiens), …; in the data active means activity change below about -65%; inconclusive means mostly about -30% to -63%
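AlphaScreen luminescence read after one hour at 37 °C in darkness. Pin-transferred compounds met GST-Six1 and His-Eya2 protein (5X stock 250 nM/500 nM) plus glutathione donor and Ni-chelate acceptor beads (5X, 50 ug/mL).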
BAZ2B inh – qHTS Assay for Inhibitors of BAZ2B | Bromodomain adjacent to zinc finger domain protein 2B (Homo sapiens), Q9UIF8 | AlphaScreen BAZ2B-H3K14Ac peptide displacement | Potency, µM (titrated, usually from 114 µM), hits mostly inhibitors | 360,000 compounds, 4.4% hits | AID 504333, 2011; further: nearly all actives have a fitted effect of over 60% in size
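AlphaScreen displacement of biotin-H3(5-23)K14Ac peptide (50 nM final) from BAZ2B (50 nM final) in PBS pH 7.4, 0.01% Tween-20; complex preformed 30 min RT, then compounds (top 110 uM) 30 min RT, beads 20 min dark.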
JMJD2A Tudor inh – qHTS Assay for Inhibitors of JMJD2A-Tudor Domain | Lysine-specific demethylase 4A (Homo sapiens), O75164 | AlphaScreen JMJD2A-Tudor / H3K4me3 peptide binding | Potency, µM (highest dose often 114 µM), hits mostly inhibitors | 390,000 compounds, 4.4% hits; further: nearly all actives have a fitted effect of over 50% in size
Of the large screens only hits and unclear results are named; the others gave an inactive call. The list is not random: actives were taken first. Their share in the collection is about 10%. Unless noted, the call rests on the fitted dose curve; in most records, active means well fitted inhibition curve with a large enough effect; inconclusive means small, poorly fitted or top-dose-only effect; inactive means no such curve, though single readings can be large or run the other way.

O=c1cccccc1NN=C1CCCCC1	BAZ2B inh inconclusive, JMJD2A Tudor inh inconclusive (no result: G9a block)
COc1cccc(C(=O)NCCS(=O)(=O)N(C)C2CCCCC2)c1	G9a block 22.4µM
COc1ccc(C(c2sc3nc(C)nn3c2O)N2CCC(C(N)=O)CC2)cc1OC (stereo not given)	G9a block 50µM
CC(C)CN(CC(C)C)C(=O)Cc1coc2ccc3ccccc3c12	G9a block inconclusive, BAZ2B inh inconclusive
CCCCCCCCCCCC1N=C(N)NC(CCCO)=C1C(=O)OC (stereo not given)	none (no result: G9a block, BAZ2B inh)
O=C(CN1CCN(c2ccc(F)cc2)CC1)c1ccc2c(c1)OCO2	G9a block 32µM
O=C(c1cnc2nc3ccccc3n2c1)c1cc(F)ccc1O	none (no result: G9a block)
NC(=O)COc1cccc2cccnc12	G9a block 45µM
COCC(C)n1c(C)cc(C(=O)COc2ccc(N(C)S(=O)(=O)c3ccc(NC(C)=O)cc3)cc2)c1C (stereo not given)	G9a block 35µM, BAZ2B inh inconclusive
CCC(=O)/C=C1/Sc2ccc(OC)cc2N1CCO	JMJD2A Tudor inh inconclusive
Cc1cccc(NC(=O)Cn2c(SCC(=O)NCc3ccccc3)nc3ccccc32)c1C	BAZ2B inh inconclusive (no result: CtBP-E1A blk, Six1-Eya2 inh)
CSCc1cccc(C(=O)OC(C)C(=O)Nc2c(C)n(C)n(-c3ccccc3)c2=O)c1 (stereo not given)	G9a block 8.91µM
CC(=O)c1c(C)[nH]c(C(=O)Nc2ccc(Cl)cc2)c1C	none
C=CCn1c(C)csc1=Nc1ccccc1C	HP1b chromo inh 50.1µM, G9a block 50.1µM, BAZ2B inh 50.1µM, JMJD2A Tudor inh 56.2µM
O=C(NN=Cc1ccc2c(c1)OCO2)NN=Cc1ccc2c(c1)OCO2	none (no result: G9a block, BAZ2B inh)
CSCC[C@H](NC(=O)[C@H](Cc1ccccc1)NC[C@@H](NC[C@@H](N)CS)C(C)C)C(=O)O	G9a block 20µM (no result: HP1b chromo inh, CtBP-E1A blk, Six1-Eya2 inh, BAZ2B inh, JMJD2A Tudor inh)
CC(NCC(=O)NC(=O)NCCC1=CCCCC1)c1ccc(S(N)(=O)=O)cc1 (stereo not given)	HP1b chromo inh inconclusive, JMJD2A Tudor inh 22.4µM (no result: G9a block, BAZ2B inh)
Cc1ccc(C(=O)CC2(O)C(=O)N(Cc3ccccc3)c3ccccc32)c(C)c1 (stereo not given)	HP1b chromo inh inconclusive, G9a block 2.2µM, BAZ2B inh 10µM, JMJD2A Tudor inh 40µM (no result: CtBP-E1A blk, Six1-Eya2 inh)
CCOc1ccccc1NC(=O)COC(=O)c1c(CC)noc1C	none
CC(C)c1ccc(O)c(NC(=S)NC(=O)c2ccc3c(c2)OCO3)c1	G9a block 12.6µM, BAZ2B inh inconclusive, JMJD2A Tudor inh inconclusive
Cc1ccc(N2CCN(/N=C/C(Cl)=C/c3ccccc3)CC2)cc1	none
CCOC(=O)c1[nH]c(C)c(/C(O)=C2\C(=O)C(=O)N(CCCN3CCOCC3)C2c2cccnc2)c1C (stereo not given)	G9a block 22.4µM
Cc1ccc(NC(=O)CSc2ccc3nnc(-c4cccnc4)n3n2)cc1	none
COc1cccc(C(C2C(=O)CC(C)(C)CC2=O)C2C(=O)CC(C)(C)CC2=O)c1	G9a block 79.4µM (no result: CtBP-E1A blk)
C/C(=N/NC(=O)c1ccc(C(C)(C)C)cc1)c1ccccn1	Six1-Eya2 inh -88, JMJD2A Tudor inh 45µM (no result: G9a block, BAZ2B inh)
Cc1nnc2c(SC(C)C)nc3ccccc3n12	none (no result: G9a block, CtBP-E1A blk)
O=C1C=CC2=C3c4cc(O)c(O)cc4CC3(O)COC2=C1O (stereo not given)	HP1b chromo inh inconclusive, CtBP-E1A blk inconclusive, Six1-Eya2 inh inconclusive, JMJD2A Tudor inh 3.2µM (no result: G9a block, BAZ2B inh)
CN(Cc1ccc(Cl)cc1)C(CCc1ccccc1)C(=O)NC1CCCCC1 (stereo not given)	none (no result: HP1b chromo inh, G9a block, BAZ2B inh, JMJD2A Tudor inh)
CCC(C)n1ncn(-c2ccc(N3CCN(c4ccc(OC)cc4)CC3)cc2)c1=O (stereo not given)	G9a block inconclusive
CCC(=O)N1CCc2cc(Br)cc(S(=O)(=O)N3CCCC(C(=O)Nc4cccc(Cl)c4C)C3)c21 (stereo not given)	none (no result: CtBP-E1A blk, Six1-Eya2 inh)
Cc1cc(C(=O)NP(=O)(N2CC(C)OC(C)C2)N2CC(C)OC(C)C2)c(C)n1C1CC1 (stereo not given)	G9a block 45µM, BAZ2B inh inconclusive
COc1cccc(C(=O)Nc2cccc(OCc3cc(=O)n4cc(C)ccc4n3)c2)c1	none (no result: CtBP-E1A blk, Six1-Eya2 inh)
CCC(C)NCCCCOc1ccc(Br)cc1 (stereo not given)	HP1b chromo inh inconclusive, G9a block 8.9µM, BAZ2B inh inconclusive, JMJD2A Tudor inh 1.6µM
CCN(c1ccc(Cl)cc1)S(=O)(=O)c1nnc(NC(=O)C2CCCCC2)s1	none (no result: CtBP-E1A blk, Six1-Eya2 inh)
Cc1cc(NC(=O)CSc2nnc(-c3ccco3)n2CC2CCCO2)no1 (stereo not given)	none
CS(=O)(=O)c1nc(-c2ccc(F)cc2)cc(C(F)(F)F)n1	G9a block 44.7µM
COc1ccc(Nc2cc(C(=O)NCCCN3CCOCC3)c3ccccc3n2)cc1OC	JMJD2A Tudor inh inconclusive
COc1ccc(S(=O)(=O)NNC(N)=S)cc1	G9a block 16µM, JMJD2A Tudor inh 8.9µM (no result: BAZ2B inh)
O=C(Nc1nnc(SCc2cccnc2)s1)C1CC(=O)N(c2ccc(F)cc2)C1 (stereo not given)	G9a block 40µM
N#Cc1ccc(-c2nc3c4ccccc4ccn3c2CC2CCCCC2)cc1	none (no result: HP1b chromo inh, G9a block, BAZ2B inh, JMJD2A Tudor inh)
CCN(CC(=O)Nc1ccccc1OC)C(=O)CSCc1c(C)noc1C	JMJD2A Tudor inh inconclusive (no result: G9a block)
O=C(c1cnc(N2CCOCC2)c2ccccc12)N1CCN(c2ccccc2F)CC1	none (no result: CtBP-E1A blk, Six1-Eya2 inh)
